Assay outcomes deposited in PubChem by National Center for Advancing Translational Sciences (NCATS).
HEK293 cAMP cs: counter-screen for TSHR agonists: cAMP increase in parental HEK293; parental HEK293 CNG cAMP sensor, membrane potential fluorescence; AID 938; 2.5% of 73,000 active; Potency, µM (top dose mostly 57.1 µM), actives largely listed as activators; active = well fitted activation curve with a large enough effect; inconclusive = small, poorly fitted or top-dose-only effect; inactive = no such curve, though single readings can be large or run the other way; also: nearly all actives have a fitted effect of over 55% in size
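Counterscreen for endogenous-receptor signalling: CNG-channel HEK 293 cells report cAMP rise by membrane depolarization. After 60 min dye equilibration with 100 uM RO 20-1724, compounds incubated 30 min before bottom-read fluorescence at 590 nm.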
Hsp90 Hop PPI: changes Hsp90-Hop TPR2A binding signal, up or down | Potency, µM (highest dose often 57 µM) | 0.44% of 71,000 active | AlphaScreen TPR2A-His6 binding biotin-Hsp90 C-terminal peptide; active = well fitted curve in either direction with a large enough effect; inconclusive = small, poorly fitted or top-dose-only effect, or another doubt
IkB sig inh: suppresses IkB signaling in ABC-DLBCL reporter cells; ABC-DLBCL IkBa-CBG/CBR dual luciferase ratio, 4 h; response scale: scaled: untreated 0%, proteasome inhibitor 100%; Potency, µM (highest dose often 57.1 µM); 0.04% of 110,000 active; AID 445; active = well fitted curve in the direction sought with a large enough effect in the signal ratio, not every such curve was filed as active; inconclusive = small, poorly fitted or top-dose-only effect, or a change in a side signal; the % refers to the signal ratio;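 also: the direction sought is a rising ratio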
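Curves were fitted separately to fusion (green), unfused (red) and ratio luminescence, then classed by r2, magnitude and activity. Cells: OCI-Ly3, 4 h compound plus doxycycline at 37C; 10 uM MG-132 defined full response.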
TSHR agonist: TSH receptor (human) agonism | AID 926 | 0.48% of 73,000 active | Potency, µM (series often up to 57.1 µM), usual class: activators | HEK293-CNG-TSHR cells (CNG channel as cAMP sensor), membrane potential dye, cAMP; active = well fitted activation curve with a large enough effect in the main read-out, with a control signal flat, not every such curve was filed as active; inconclusive = small, poorly fitted or top-dose-only effect, or a change in a side signal; inactive = no such curve, though single readings can be large or run the other way; reference of the percent scale not stated here;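 also: the control signal comes from parental cells without the receptor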
Target sequence (P16473 whole entry, looked up): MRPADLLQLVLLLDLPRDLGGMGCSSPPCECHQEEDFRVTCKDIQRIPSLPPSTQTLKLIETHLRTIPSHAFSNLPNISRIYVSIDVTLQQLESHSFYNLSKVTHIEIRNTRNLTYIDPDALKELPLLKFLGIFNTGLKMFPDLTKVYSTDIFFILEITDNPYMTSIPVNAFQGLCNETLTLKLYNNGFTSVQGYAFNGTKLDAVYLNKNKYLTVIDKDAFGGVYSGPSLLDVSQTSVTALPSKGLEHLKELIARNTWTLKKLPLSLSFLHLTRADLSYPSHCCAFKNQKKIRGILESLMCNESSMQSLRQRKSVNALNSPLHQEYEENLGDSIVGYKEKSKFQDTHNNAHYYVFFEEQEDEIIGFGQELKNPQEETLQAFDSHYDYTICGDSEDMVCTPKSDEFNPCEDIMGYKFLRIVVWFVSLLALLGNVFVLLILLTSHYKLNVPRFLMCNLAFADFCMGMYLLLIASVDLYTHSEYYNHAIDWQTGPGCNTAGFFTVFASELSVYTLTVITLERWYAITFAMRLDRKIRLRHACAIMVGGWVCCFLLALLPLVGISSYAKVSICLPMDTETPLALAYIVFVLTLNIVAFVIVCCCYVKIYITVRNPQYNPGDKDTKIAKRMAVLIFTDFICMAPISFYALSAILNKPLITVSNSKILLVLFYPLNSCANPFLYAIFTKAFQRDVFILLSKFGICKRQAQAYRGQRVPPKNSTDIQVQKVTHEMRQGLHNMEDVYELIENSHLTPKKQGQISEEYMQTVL
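HEK 293 cells stably expressing TSHR and a modified CNG channel, with CNG-only parental cells as counterscreen, were preloaded 60 min at room temperature with membrane potential dye containing 100 uM RO 20-1724. Compound exposure was 30 min, and depolarization was read as fluorescence at 590 nm.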
CRE-bla Fsk: CRE-bla signaling modulation under forskolin stimulation; CHO CRE-bla reporter (cAMP response element driving beta-lactamase), forskolin EC10, beta-lactamase ratio; Potency, µM (doses to about 38.2 µM), usual class: activators; 2.5% of 71,000 active; AID 662; active = well fitted activation curve with a large enough effect in the signal ratio, with a control signal flat, not every such curve was filed as active; inconclusive = small, poorly fitted or top-dose-only effect, or effect the other way, or a change in a side signal; the % refers to the signal ratio
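CRE-bla CHO reporter cells treated with compound titration plus EC10 NKH 477 (water-soluble forskolin), incubated 3 h at 37 °C; CCF4 loading 2 h at room temperature, 460/530 nm emission ratio read, AC50 values derived for positive or negative modulators.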
Numbers stand for hits; n = inactive; u = inconclusive; x = no result shown; [ ] = another dose, or the depositor's remark. A selection: hits, their analogues and other compounds. The true share with any hit is near 3.5%.

SMILES	HEK293 cAMP cs	Hsp90 Hop PPI	IkB sig inh	TSHR agonist	CRE-bla Fsk
Cc1nc2cnc(N(C)C)nc2n(Cc2cccs2)c1=O	n	n	n[11.4 µM]	n	7.9µM
O=C(Oc1ccccc1)N1CCC2(CC1)CN(c1ncccn1)C2	n	n	n[11.4 µM]	n	n
O=C1CCCCC1Sc1nnc(Cc2cccs2)n1CCc1ccccc1 (stereo not drawn)	10µM	n	n	u	n
COc1cc2[nH]c(=O)n(Cc3ccc(C(=O)N4CCN(c5cccc(C)c5C)CC4)cc3)c(=O)c2cc1OC	x	x	n	x	x
CCC(=O)CC(NC(=O)OC)c1ccccc1 (stereo not drawn)	n[11.4 µM]	x	x	n[11.4 µM]	x
COc1cccc(CNC(=O)c2cc(=O)[nH]c3ccc(S(=O)(=O)N4CCCC4)cc23)c1	x	x	n	x	x
Cc1nnc(NC(=O)C2(c3ccccc3)CCOCC2)s1	u	n	n	u	10µM
COc1cccc(Oc2cn[nH]c2-c2ccc(O)cc2O)c1	1µM	n	n	u	n
CC(C)Cn1c(=O)c(C(=O)NCc2ccccn2)c(O)c2ccccc21	25µM	n	n	u	u
CC(c1ccco1)N(C(=O)C12CC3CC(CC(C3)C1)C2)c1ccccn1 (stereo not drawn)	u	n	n	u	n
CCOC(=O)c1c(CN2CCN(C)CC2)oc2ccc(O)cc12	n	n	n	n	n
COc1ccc(Cc2nn3c(-c4cc(OC)c(OC)c(OC)c4)nnc3s2)cc1	n	n	u	x	5µM
COC(=O)C1=C(C)N(C)C(C)=C(C(=O)OC)C1c1ccc(F)c(Br)c1	32µM	n	u	u	n
Fc1cccc(CSc2ncnc3c2ncn3[C@H]2CCCS2)c1	n[11.4 µM]	n[11 µM]	n[11.4 µM]	n[11.4 µM]	u
NC(=O)CSc1nnc(Cn2c(=O)sc3ccccc32)n1CCc1ccccc1	n	n	n	n	n
CCn1nc(NC(=O)c2ccncc2)c2cc3cc(C)ccc3nc21	n	n	n	n	2µM
O=C(Nc1ccc(C(F)(F)F)cc1)C1(c2cccs2)CCOCC1	x	x	n	x	x
COc1cc2c(C#N)c(N3CCc4ccccc4C3)nc(N)c2c(N)n1	n	n	n	n	0.63µM
Nc1ccc2cc3ccccc3cc2c1	n	n	3.16µM	n	u
COc1cccc(-c2nnc(SCC(=O)OC(C)C)n2Cc2ccco2)c1	16µM	n	n	u	u
Nc1nc(SCC(=O)c2ccc(Br)cc2)c2[nH]cnc2n1	n[11.4 µM]	n[11 µM]	n[11.4 µM]	n[11.4 µM]	n[7.6 µM]
COc1cccc(C(=O)NC2=NCCS2)c1OC	n	n	n	n	n
COc1cccc(OCc2nnc(SC)n2C)c1	n	n	n	n	n
CC(=O)OCC(=O)[C@@]12OC(C)(C)O[C@@H]1C[C@H]1[C@H]3C[C@H](F)C4=CC(=O)C=C[C@@]4(C)[C@]3(F)[C@H](O)C[C@@]12C	n	n	u	n	n
COCCCNC(=O)c1c(N)n(-c2ccc3c(c2)OCO3)c2nc3ccccc3nc12	n	n	n	n	10µM
SMILES	HEK293 cAMP cs	Hsp90 Hop PPI	IkB sig inh	TSHR agonist	CRE-bla Fsk
Cc1cc(C)n(-c2ccn(Cc3ccc(Cl)cc3Cl)c(=O)n2)n1	16µM	n	n	u	u
Cn1cc(-c2nc3cnc(Oc4cccc(Cl)c4)nc3n(C3CC3)c2=O)c2ccccc21	n	u	n[11.4 µM]	n	16µM
CC(C)(C)N1C(=O)[C@H]2[C@@H]3[C@H](O)C=CC(=O)[C@H]3CC[C@H]2C1=O	n[11.4 µM]	x	x	n[11.4 µM]	x
CC(C)CNC(=O)CN(C1CCCCC1)S(=O)(=O)c1ccccc1	n	n	n	32µM	n
CC[C@@H](c1ccc2cc(O)ccc2c1)C(C)(C)C(=O)O	n[11.4 µM]	n[11 µM]	n[11.4 µM]	n[11.4 µM]	n[7.6 µM]
COc1ccc(F)cc1S(=O)(=O)Nc1ccccc1C(=O)O	n	x	x	n	x
CCOC(=O)CSc1nnc2n1C(C)(C)Cc1ccccc1-2	n	n	n	n	n
COc1ccc(NC(=O)CN2CCC(n3c(C)nc4cc(F)ccc43)CC2)c(OC)c1	n	n	n	n	0.4µM
CO[C@H]1COC(=O)[C@@H](Cc2ccccc2)NC(=O)[C@@H](C)COC(=O)C/C=C\[C@@H]1C	n[11.4 µM]	x	x	n[11.4 µM]	x
COc1ccc(OC)c(CNC(=O)C2CCN(S(=O)(=O)N3CCCC3)CC2)c1	n	n	n	n[11.4 µM]	n
CCOCCN1CCN(c2c(C)c(C)nc3cc(-c4cc(OC)cc(OC)c4)nn23)CC1	n	u	n	n	3.2µM
Cc1nc2ncnn2c(N2CCN(C(c3ccccc3)c3ccccc3)CC2)c1C	31.6µM	u	u	u	u
Cc1nn(-c2ccccc2)c(Cl)c1C1C(C#N)=C(N)OC2=C1C(=O)CCC2 (stereo not drawn)	n	n	n	n	n
CCN(C(C)=O)c1nnc(CSc2nc3ccccc3s2)s1	u	n	n	u	13µM
Cn1cc(-c2nc3cnc(Oc4cccc(Cl)c4)nc3n(CCC#N)c2=O)c2ccccc21	u	n	n[11.4 µM]	u	u
CCOC(=O)c1sc2nc(N3CCOCC3)c3c(c2c1N)CCC3	u	n	n	u	10µM
COC(=O)c1cc(CSc2nc3ccc(C)cc3[nH]2)oc1C	20µM	n	u	u	u
CCCC(c1nnnn1C(C)(C)CC)N1CCN(C2CCCC2)CC1 (stereo not drawn)	1µM	n	n	u	n
Cc1ccc2ccccc2c1COC(=O)c1nonc1N	16µM	n	n	u	n
Cc1ccc(S(=O)(=O)NC(CC(=O)O)c2ccccc2)cc1 (stereo not drawn)	n	n	n	n	1.26µM
Cc1occc1-c1nnc(SCC(=O)Nc2ccccc2)n1Cc1ccccc1	u	n	u	u	n
COc1cc(-c2nnc3sc(-c4cccnc4)nn23)cc(OC)c1OC	u	n	n	u	u
CC(=O)Nc1ccc(Nc2nc(C)nc3c2oc2ccccc23)cc1	n	n	n	n	u
COc1ccc([C@H](O)c2ccccn2)cc1	n[11.4 µM]	n[11 µM]	n[11.4 µM]	n[11.4 µM]	n[7.6 µM]
CCOc1ccc2nc(-c3ccccc3)[nH]c2c1	15.8µM	n	u	u	n
SMILES	HEK293 cAMP cs	Hsp90 Hop PPI	IkB sig inh	TSHR agonist	CRE-bla Fsk
Cc1nc2cnc(Nc3ccccc3)nc2n(Cc2cccs2)c1=O	u	n	n[11.4 µM]	u	u
COc1cc(-c2nc(-c3ccccn3)no2)cc(OC)c1OC	n[11.4 µM]	n[11 µM]	u	n[11.4 µM]	1.26µM
CC1CCCCN1C(=O)c1cnn2c(C(F)(F)F)cc(-c3ccco3)nc12 (stereo not drawn)	n	n	n	n	u
Cc1ccc(-c2nnn(CC(=O)N(Cc3ccccc3)C(C(=O)NC(C)(C)C)c3ccncc3)n2)o1 (stereo not drawn)	n	n	n	n	n
O=C(CSc1nnc(-c2ccc(Br)o2)n1Cc1ccccc1)c1ccccc1F	20µM	n	n	u	u
COC(=O)c1ccccc1NC(=O)CN1CCC(NC(=O)c2ccc(C)cc2)CC1	u	n	n	u	n
Cc1ccccc1-c1nnc(SCC(=O)NC2CCCCC2)o1	31.6µM	n	n	u	n
CCOc1cc(-c2nc(-c3cc(OC)c(OC)c(OC)c3)no2)cc(OCC)c1OCC	n	n	n	n	n
CC(C)(C)NC(=O)C(c1ccncc1)N(Cc1cccs1)C(=O)Cn1nnc(-c2cccs2)n1 (stereo not drawn)	20µM	n	n	u	n
